This note sets out measurements from PubChem BioAssay (NCI).

What all share (test): NCI-60 one-dose screen, 48 h (100 = growth as untreated, 0 = no growth, -100 = all killed)
What all share (settings): 10 µM unless noted

The test system of assay [1] is DU-145 prostate.
Assay [2] concerns K-562 leukemia.
Assay [3] has as its system MALME-3M melanoma.
For assay [4], the system named is MDA-MB-231 breast.
Assay [5] concerns RXF 393 renal.
The subject of assay [6] is SF-268 CNS.
Assay [7] deals with SF-295 CNS.
For assay [8], the system named is SF-539 CNS.
Assay [9] has as its system UACC-257 melanoma.
The test system of assay [10] is M14 melanoma.
Assay [11] relates to HCT-15 colon.
For assay [12], the system named is HT29 colon.
For assay [13], the system named is SNB-75 CNS.
Assay [14] deals with SNB-19 CNS.
In assay [15] the test system is U251 CNS.
Assay [16] relates to PC-3 prostate.
Assay [17] relates to SK-MEL-5 melanoma.
The test system of assay [18] is UACC-62 melanoma.
Assay [19] concerns LOX IMVI melanoma.
Assay [20] relates to SK-MEL-28 melanoma.

About 83,000 compounds went through this panel and 20% of them were active in at least one assay; those are over-represented in the sample as a whole.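 For each line, cells grew in 96-well plates with the test compound present at a single concentration for 48 hours.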 Unmarked numbers belong to inactive results. Calls of active or inactive are those of the source. The calls were made as follows: active = growth percent below 10; inactive = the rest.

For the compound `CCCCNC(=O)Oc1ccc(/C(=C(/C)Cc2ccc(OC)cc2)c2ccc(OCCN3CCCCCC3)cc2)cc1`, the growth in assay [1] is 91.6%; in assay [2] it was 10.3%; in assay [3], 99.5%; in assay [4], 81.5%; in [5], 75.1%; in assay [6] it was 83.5%. The growth is 92.2% in assay [7]; 95.4% in assay [8]; 94.4% in assay [9]; 91.1% in assay [10]; 27.8% in assay [11]; 3.69% (active) in [12]. Also, the growth was 79.2% in [13]; 85.8% in [14]; 62.5% in [15]; 65.5% in assay [16]; 82.7% in assay [17]; 79.1% in assay [18]. The results for the growth in [19] and in [20] were 14% and 95%, respectively.

Consider `NC1(CO)COC(c2ccccc2)OC1` (stereo not given), for which the growth in assay [1] was 115%; in assay [2], 89.5%; in assay [3], 109%; in assay [4], 112%; in [5], 104%; in assay [6], 110%. Also, the growth in assay [7] was 113%; in assay [8] it was 109%; in assay [9] it was 98.4%; in assay [10], 118%; in [11], 113%; in [12] it was 96.7%. The growth in [13] was 120%; in assay [14] it was 111%; in [15], 97.5%; in [16], 99%; in assay [17], 96.1%; in assay [18], 111%. The growth in assay [19] is 107%; in assay [20] it was 118%.

Take `O=C(Nc1ccccc1N1CCCC1=O)c1oc2ccc(F)cc2c1-c1cnn(-c2ccccc2)c1`: the growth in assay [1] is 68.8% [50 µM]; in [2] it was 42.9% [50 µM]; in [3], 28.8% [50 µM]; in [4] it was 21.7% [50 µM]; in assay [5], 25.8% [50 µM]; in assay [6] it was 40.1% [50 µM]. The growth in [7] is 43.5% [50 µM]; in [8], 30.8% [50 µM]; in [9] it was 69.9% [50 µM]; in [10], 77.7% [50 µM]; in assay [11], 44.9% [50 µM]; in assay [12], 62.2% [50 µM]. In addition, the growth in assay [13] was 14.8% [50 µM]; in assay [14], 54.5% [50 µM]; in [15], 62.8% [50 µM]; in assay [16], 39.7% [50 µM]; in [17] it was 10.6% [50 µM]; in assay [18], 46.1% [50 µM]. The figures for the growth in assay [19] and in [20] were 42.2% [50 µM] and 72% [50 µM], respectively.

Consider `Nc1nc(N)c2c(n1)NC(c1cccc(Nc3ccnc4cc(C(F)(F)F)ccc34)c1)CC(c1ccc(Br)cc1)=N2` (stereo not given), for which the growth was 71.2% in [1]; 10.5% in assay [2]; 53.6% in [3]; 57.3% in [4]; 40.7% in assay [5]; 61.4% in [6]. Besides, the growth in [7] was 52%; in assay [8], 83.9%; in [9] it was 71.5%; in [10] it was 42.9%; in assay [11], 19.5%; in assay [12], 10.9%. Also, the growth in [13] was 57.2%; in assay [14] it was 66.4%; in [15] it was 44.7%; in assay [16] it was 36.6%; in assay [17] it was 48.1%; in assay [18] it was 77.9%. Besides, the growth in assay [19] is 24.6%; in [20] it was 73.6%.

As for `CCOC(=O)c1cnc2c(N=Nc3ccc(OC)cc3)c(N)nn2c1N`, the growth in assay [1] was 102%; in assay [2], 107%; in [3], 106%; in assay [4] it was 101%; in assay [5] it was 113%; in [6] it was 94.2%. The growth in assay [7] is 102%; in [8], 110%; in assay [9] it was 103%; in assay [10] it was 110%; in [11], 102%; in [12] it was 99.3%. In addition, the growth is 106% in assay [13]; 98.6% in [14]; 105% in [15]; 98.7% in assay [16]; 96.2% in assay [17]; 97.3% in assay [18]. For the same compound, the figures for the growth in assay [19] and in assay [20] were 110% and 114%, respectively.

For `CCCCCCCC/C=C\CCCCCCCCOc1ccc(CC(=O)NCC[N+]2(C)CCOCC2)cc1`, the growth in assay [1] was 88.5%; in assay [2] it was 62.8%; in assay [3], 80.9%; in [4], 68%; in assay [5], -38.6% (active); in assay [6], 70.2%. Moreover, the growth in [7] is 85.7%; in assay [8] it was 81.1%; in [9] it was 96.9%; in assay [10] it was 81.4%; in [11], 90.8%; in [12], 36.9%. Also, the growth was 41.2% in [13]; 38.7% in [14]; 15.4% in assay [15]; 12.5% in [16]; 99% in [17]; 57.5% in assay [18]. The growth in assay [19] was 84.2%; in [20], 93.7%.

With `Fc1ccc2[nH]cc(-c3nc(-c4c[nH]c5ccncc45)cs3)c2c1`, the growth in [1] was -0.992% (active); in [2] it was -41.7% (active); in [3], -85.3% (active); in assay [4], -59.8% (active); in [5] it was -84.6% (active); in [6], -31.5% (active). Also, the growth was -74.1% (active) in assay [7]; -92.6% (active) in assay [8]; -67.8% (active) in assay [9]; -66.4% (active) in assay [10]; -50% (active) in assay [11]; -62.9% (active) in [12]. Besides, the growth is -31.6% (active) in [13]; -48.4% (active) in assay [14]; -81.8% (active) in [15]; 7.43% (active) in [16]; -94.6% (active) in [17]; -75.3% (active) in [18]. The growth is -92.3% (active) in [19] and -92.1% (active) in [20].

For `O=[N+]([O-])c1cc(NS(=O)(=O)c2ccccc2)ccc1NS(=O)(=O)c1ccccc1`, the growth in assay [1] is 87.1%; in assay [2], 125%; in assay [3], 155%; in [4] it was 91%; in assay [5] it was 134%; in assay [6] it was 106%. Besides, the growth is 133% in assay [7]; 118% in assay [8]; 95% in assay [9]; 88.5% in [10]; 72.1% in assay [11]; 84.6% in assay [12]. Further, the growth in [13] is 125%; in assay [14] it was 108%; in assay [15] it was 102%; in assay [16], 80.7%; in [17] it was 99.4%; in [18], 85.7%. For the same compound, the growth in assay [19] was 99%; in [20] it was 111%.
